KLK7 zymogen act – activates the human kallikrein-7 zymogen; P49862; purified proKLK7, EDANS-DABCYL substrate fluorescence; 100% is mature enzyme control, 0% vehicle; 370,000 compounds, 0.9% hits; AID 652039; activation, % at 7 µM;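 active = activation above the mean of all tested compounds plus 3 SD, computed per campaign excluding outliers beyond control limits, cut at about 13% in these data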
V-ATPase pHluor – regulators of yeast V-ATPase proton transport | AID 504577 | S. cerevisiae, pHLuorin cytosolic pH fluorescence | response, % at 10 µM | 350,000 compounds, 0.37% hits; in the data active = response mostly above about 7.3%, no sharp cut-off; inactive = mostly below about 5.4%; also: actives read high
ADAM17 inh – inhibitors of human ADAM17; P78536; recombinant ADAM17, EDANS/DABCYL FRET peptide cleavage; inhibition, % at 6.95 µM; 370,000 compounds, 0.83% hits; AID 720648;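 active = inhibition above the mean of compounds lying between control limits plus 3 SD, set per campaign, cut at about 8.5% in these data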;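 also: 0% = DMSO-only wells as the low control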
ADAM10 inh – ADAM10 inhibition, QFRET primary screen | recombinant ADAM10, EDANS/DABCYL FRET peptide cleavage, 3 h | AID 720582 | 370,000 compounds, 0.62% hits | inhibition, % at 7 µM | O14672;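 active = inhibition above a per-campaign cutoff equal to the mean of compounds falling between control-based bounds plus 3 SD, cut at about 20% in these data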;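 also: 0% = DMSO wells while the 100% control is not disclosed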
Target sequence (O14672 214-748 limits assumed): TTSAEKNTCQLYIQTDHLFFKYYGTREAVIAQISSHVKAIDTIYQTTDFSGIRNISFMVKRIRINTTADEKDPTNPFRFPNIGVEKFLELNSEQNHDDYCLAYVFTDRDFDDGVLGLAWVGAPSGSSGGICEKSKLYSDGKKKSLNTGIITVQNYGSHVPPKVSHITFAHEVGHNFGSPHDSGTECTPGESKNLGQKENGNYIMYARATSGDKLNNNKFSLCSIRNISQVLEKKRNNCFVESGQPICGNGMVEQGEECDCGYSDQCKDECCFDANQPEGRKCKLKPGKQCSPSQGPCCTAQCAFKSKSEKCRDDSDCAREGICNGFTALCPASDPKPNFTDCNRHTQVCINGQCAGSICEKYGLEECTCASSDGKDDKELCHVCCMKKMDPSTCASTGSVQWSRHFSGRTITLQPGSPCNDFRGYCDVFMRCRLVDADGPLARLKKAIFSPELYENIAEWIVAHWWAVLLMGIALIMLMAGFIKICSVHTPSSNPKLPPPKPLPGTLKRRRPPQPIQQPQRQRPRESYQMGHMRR
proKLK7 act conf – confirmation of human kallikrein-7 zymogen activators. activation, % at 7 µM. purified proKLK7, EDANS-DABCYL substrate fluorescence; scaled: vehicle 0, mature enzyme 100. shares compounds with KLK7 zymogen act. 3,200 compounds, 68% hits. AID 686949;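 active = activation, as change over the incubation, above the mean of all tested compounds plus 3 SD, cut at about 13% in these data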
EDANS interfere – optically interferes with EDANS-DABCYL signal, flagging KLK7 hits; activation, % at 7 µM; EDANS-DABCYL substrate fluorescence interference, no enzyme, 4 h; solvent 0%, active enzyme control 100%; 3,200 compounds, 80% hits; shares compounds with KLK7 zymogen act;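 active = activation above the all-compound mean plus 3 SD, ignoring values outside control-based bounds, cut at about 4.8% in these data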;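 also: value is the 4 h activation minus the activation read at time zero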
Numbers without * were called inactive. Most compounds without a hit are left out; they make up all but 2.3% or so of the library.

For Cc1cc(=O)oc2cc(NC(=S)NCc3ccccn3)ccc12 the results were KLK7 zymogen act 58*, V-ATPase pHluor -2, ADAM17 inh inactive, ADAM10 inh inactive, proKLK7 act conf 38* and EDANS interfere 46*.
`COC(=O)c1cc(NC(=O)CC(=O)c2cccc(N)c2)cc(C(=O)OC)c1` gave KLK7 zymogen act 15*, V-ATPase pHluor 2, ADAM17 inh -6, ADAM10 inh -27, proKLK7 act conf -1 and EDANS interfere 0.
`NC(=O)CC(NC(=O)c1ccccc1)c1ccc(N2CCCCCCC2)c([N+](=O)[O-])c1` (stereo unspecified) gave KLK7 zymogen act 1, V-ATPase pHluor -2, ADAM17 inh 0 and ADAM10 inh 11.
Screening Cc1cc(C)c(CN2CCN(C(=O)Cn3cc(C)c(=O)[nH]c3=O)CC2)c(C)c1 returned KLK7 zymogen act 1, ADAM17 inh -2 and ADAM10 inh -13.
Screening CC[C@@]1(O)C(=O)OCc2c1cc1n(c2=O)Cc2cc3c(CN(C)C)c(O)ccc3nc2-1 returned KLK7 zymogen act 60*, V-ATPase pHluor 3, ADAM17 inh -135, ADAM10 inh -494, proKLK7 act conf 70* and EDANS interfere 76*.
COC(=O)C1=C(C)N(Cc2ccccc2C(F)(F)F)C(=NCc2ccccc2C(F)(F)F)NC1c1ccc(C(F)(F)F)cc1 (stereo unspecified) was read as KLK7 zymogen act 0, ADAM17 inh -2 and ADAM10 inh -8.
For COC(=O)CC#C[C@H](C)[C@@H](NS(=O)(=O)c1ccc(C)cc1)C1CCCCC1 the results were KLK7 zymogen act 0, ADAM17 inh -2 and ADAM10 inh 1.
O=C(CSc1nc2ccccc2s1)NNC(=S)Nc1ccccc1 was read as KLK7 zymogen act -1, V-ATPase pHluor -1, ADAM17 inh 0 and ADAM10 inh -4.
For O=C(O)c1cc2cc(Cl)cc(Cl)c2oc1=O the results were KLK7 zymogen act 0, V-ATPase pHluor 1, ADAM17 inh -4 and ADAM10 inh -3.
Cc1ccc(C2C=C(c3ccccc3OC(F)F)Nc3ncnn32)cc1 (stereo unspecified) was read as KLK7 zymogen act 18*, V-ATPase pHluor -2, ADAM17 inh -150, ADAM10 inh -444, proKLK7 act conf 76* and EDANS interfere 80*.
Screening Cc1cc(NCCCn2ccnc2)n2c(nc3ccccc32)c1C#N returned KLK7 zymogen act 17*, V-ATPase pHluor -1, ADAM17 inh -192, ADAM10 inh inactive, proKLK7 act conf 54* and EDANS interfere 72*.
For CNc1nc(-c2ccccc2)nc(-c2ccccc2)c1C#N the results were KLK7 zymogen act 0, V-ATPase pHluor 1, ADAM17 inh 3 and ADAM10 inh -20.
Cc1ccc(-c2cc(C(=O)O)c3cc(Br)ccc3n2)s1 was read as KLK7 zymogen act 14*, V-ATPase pHluor 1, ADAM17 inh -208, ADAM10 inh inactive, proKLK7 act conf 22* and EDANS interfere 26*.
COc1ccc(Oc2coc3c(CN4CCOCC4)c(O)ccc3c2=O)cc1 was read as KLK7 zymogen act 29*, V-ATPase pHluor 1, ADAM17 inh -83, ADAM10 inh -280, proKLK7 act conf 12 and EDANS interfere 15*.
For CCOC(=O)c1nn(-c2ccc3c(c2)CCN3C(C)=O)cc1O the results were KLK7 zymogen act 175*, V-ATPase pHluor 1, ADAM17 inh inactive, ADAM10 inh inactive, proKLK7 act conf -4 and EDANS interfere 19*.
Screening Cc1cc(NS(=O)(=O)c2ccc(NC(=O)CSc3nnc(-c4cccnc4)n3-c3ccccc3)cc2)nc(C)n1 returned KLK7 zymogen act 0, ADAM17 inh 0 and ADAM10 inh 0.
Cc1cccn2c(=O)c3cc(C(=O)NCCN4CCOCC4)c(=N)n(CCc4ccccc4)c3nc12 was read as KLK7 zymogen act 35*, V-ATPase pHluor -9, ADAM17 inh inactive, ADAM10 inh inactive, proKLK7 act conf -7 and EDANS interfere -6.
For COCCn1c(N)c(S(=O)(=O)c2cccs2)c2nc3ccccc3nc21 the results were KLK7 zymogen act 56*, V-ATPase pHluor -2, ADAM17 inh inactive, ADAM10 inh inactive, proKLK7 act conf 24* and EDANS interfere 26*.
Screening CC1CCCCN1Cc1c(O)ccc2c(=O)c(-c3nc4ccccc4s3)coc12 (stereo unspecified) returned KLK7 zymogen act 0, V-ATPase pHluor 0, ADAM17 inh -7 and ADAM10 inh -6.
`O=C(COC(=O)CCSc1ccccc1)Nc1ccc(F)cc1Cl` gave KLK7 zymogen act 0, V-ATPase pHluor -9, ADAM17 inh 7 and ADAM10 inh 7.
For CSc1nc2nc(Cl)c(Cl)nc2[nH]1 the results were KLK7 zymogen act 26*, V-ATPase pHluor -1, ADAM17 inh inactive, ADAM10 inh inactive, proKLK7 act conf 45* and EDANS interfere 46*.
`COc1ccc(CN2C(=O)Cc3c2nc(N)c2c(N)nc(N4CCOCC4)c(C#N)c32)cc1` gave KLK7 zymogen act 55*, V-ATPase pHluor -1, ADAM17 inh -108, ADAM10 inh -337, proKLK7 act conf -48 and EDANS interfere -49.
Screening CC(C)CNc1cccc2c1S(=O)(=O)N[C@@H](C)CO2 returned KLK7 zymogen act 0, ADAM17 inh -3 and ADAM10 inh -14.
COC(=O)[C@]12C[C@H](CC(=O)NCCCCc3ccccc3)C(=O)N(Cc3cccc4ccccc34)C1=C[C@H](C1CCCC1)O[C@@H]2C was read as KLK7 zymogen act 0, ADAM17 inh -6 and ADAM10 inh -13.
`CC(=O)N=c1c(C#N)cc2c(=O)n3ccccc3nc2n1Cc1ccccc1` gave KLK7 zymogen act -1, V-ATPase pHluor -1, ADAM17 inh -69 and ADAM10 inh -195.
NC(CSCc1ccccc1Cl)C(=O)O (stereo unspecified) was read as KLK7 zymogen act 0, V-ATPase pHluor 1, ADAM17 inh -4 and ADAM10 inh -15.
`CC(C)C(=O)N1CCN(c2ccc(NC(=O)c3cccs3)cc2)CC1` gave KLK7 zymogen act 0, V-ATPase pHluor 2, ADAM17 inh 2 and ADAM10 inh 3.
For COc1cccc2c1C(=O)O/C2=C/c1ccc2c(c1)OCO2 the results were KLK7 zymogen act 16*, V-ATPase pHluor 6, ADAM17 inh -29, ADAM10 inh -89, proKLK7 act conf -237 and EDANS interfere -177.
For Cc1ccc(S(=O)(=O)N2CCC(=O)N(C(COCc3ccccc3)Cc3ccccc3)CC2)cc1 (stereo unspecified) the results were KLK7 zymogen act 0, V-ATPase pHluor 1, ADAM17 inh -2 and ADAM10 inh -3.
